Experimental data from PubChem BioAssay AID1159580 (chemical genetic matrix, 2015).
The campaign covered roughly 5,500 compounds. About 2,000 (36%) were called active. Roughly 18% stayed inconclusive and do not appear here. Rule as the data show it: active = normalized growth mostly below about 0.91 (no sharp cut-off); inconclusive = no clear call, values can overlap the other calls; inactive = mostly above about 0.92. Some of the results follow.

Assay: chemical genetic growth profiling, strain panel (AID 1159580);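 also: tested at 20 µM; growth read once vehicle control cultures reached saturation at 30 °C; 1 = growth at the plate median or of vehicle wells; lower values mean less growth of the strain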
Details: growth OD

Measured: normalized growth

O=c1cccc2n1CC1CC2CN2CCCC[C@@H]12 (stereo not given in full)
inactive: S. cerevisiae deletion strains, locus YJR043C, strain POL32, active compounds read low 0.982 | S. cerevisiae deletion strains, locus YJR066W, strain TOR1, active compounds read low 0.98 | S. cerevisiae deletion strains, locus YJR075W, strain HOC1, active compounds read low 0.986 | S. cerevisiae deletion strains, locus YKL009W, strain mrt4, active compounds read low 0.977 | S. cerevisiae deletion strains, locus YKL068W, active compounds read low 0.983 | S. cerevisiae deletion strains, locus YKL085W, strain MDH1 (second series), active compounds read low 0.986 | S. cerevisiae deletion strains, locus YKL085W, strain MDH1, active compounds read low 0.986 | S. cerevisiae deletion strains, locus YKL160W, strain elf1, active compounds read low 0.996 | S. cerevisiae deletion strains, locus YKR001C, strain vps1, active compounds read low 1 | S. cerevisiae deletion strains, locus YKR026C, strain gcn3, active compounds read low 0.965 | S. cerevisiae deletion strains, locus YKR091W, strain srl3, active compounds read low 0.978 | S. cerevisiae deletion strains, locus YLL001W, strain dnm1, active compounds read low 0.987 | S. cerevisiae deletion strains, locus YLL026W, active compounds read low 0.976 | S. cerevisiae deletion strains, locus YLL041C, strain sdh2, active compounds read low 0.98 | S. cerevisiae deletion strains, locus YLR027C, strain aat2, active compounds read low 0.984 | S. cerevisiae deletion strains, locus YLR039C, strain RIC1, active compounds read low 1 | S. cerevisiae deletion strains, locus YLR058C, strain SHM2, active compounds read low 0.978 | S. cerevisiae deletion strains, locus YLR102C, strain apc9, active compounds read low 0.982 | S. cerevisiae deletion strains, locus YLR113W, strain HOG1, active compounds read low 0.985 | S. cerevisiae deletion strains, locus YLR221C, strain rsa3, active compounds read low 1 | S. cerevisiae deletion strains, locus YLR258W, strain gsy2, active compounds read low 0.978 | S. cerevisiae deletion strains, locus YLR262C, strain YPT6 (second series), active compounds read low 1.01 | S. cerevisiae deletion strains, locus YLR262C, strain YPT6, active compounds read low 0.955 | S. cerevisiae deletion strains, locus YLR268W, strain sec22, active compounds read low 1.03 | S. cerevisiae deletion strains, locus YLR320W, strain mms22, active compounds read low 0.974 | S. cerevisiae deletion strains, locus YLR330W, strain CHS5, active compounds read low 0.997 | S. cerevisiae deletion strains, locus YLR342W, strain FKS1 (second series), active compounds read low 1.01 | S. cerevisiae deletion strains, locus YLR342W, strain FKS1, active compounds read low 0.975 | S. cerevisiae deletion strains, locus YLR357W, strain rsc2, active compounds read low 0.943 | S. cerevisiae deletion strains, locus YLR370C, strain arc18, active compounds read low 0.989 | S. cerevisiae deletion strains, locus YLR371W, strain rom2, active compounds read low 0.977 | S. cerevisiae deletion strains, locus YLR384C, strain iki3, active compounds read low 0.976 | S. cerevisiae deletion strains, locus YLR418C, strain cdc73, active compounds read low 0.957 | S. cerevisiae deletion strains, locus YML016C, strain PPZ1, active compounds read low 0.991 | S. cerevisiae deletion strains, locus YML032C, strain rad52, active compounds read low 0.987 | S. cerevisiae deletion strains, locus YML120C, strain ndi1, active compounds read low 1.02 | S. cerevisiae deletion strains, locus YML124C, strain tub3, active compounds read low 0.978 | S. cerevisiae deletion strains, locus YMR058W, strain fet3, active compounds read low 0.987 | S. cerevisiae deletion strains, locus YMR078C, strain ctf18, active compounds read low 0.98 | S. cerevisiae deletion strains, locus YMR125W, strain sto1, active compounds read low 0.944 | S. cerevisiae deletion strains, locus YMR129W, active compounds read low 0.987 | S. cerevisiae deletion strains, locus YMR205C, strain PFK2, active compounds read low 0.928 | S. cerevisiae deletion strains, locus YMR223W, strain ubp8, active compounds read low 0.958 | S. cerevisiae deletion strains, locus YMR231W, strain pep5, active compounds read low 0.98 | S. cerevisiae deletion strains, locus YMR263W, strain SAP30, active compounds read low 0.981 | S. cerevisiae deletion strains, locus YMR307W, strain GAS1, active compounds read low 1.04 | S. cerevisiae deletion strains, locus YNL067W, strain RPL9B, active compounds read low 0.989 | S. cerevisiae deletion strains, locus YNL071W, strain lat1, active compounds read low 0.994 | S. cerevisiae deletion strains, locus YNL153C, strain GIM3, active compounds read low 0.993 | S. cerevisiae deletion strains, locus YNL183C, strain NPR1, active compounds read low 0.993 | S. cerevisiae deletion strains, locus YNL209W, strain ssb2, active compounds read low 0.984 | S. cerevisiae deletion strains, locus YNL233W, strain BNI4, active compounds read low 1 | S. cerevisiae deletion strains, locus YNL248C, strain rpa49, active compounds read low 1.01 | S. cerevisiae deletion strains, locus YNL250W, strain rad50, active compounds read low 0.967 | S. cerevisiae deletion strains, locus YNL271C, strain bni1, active compounds read low 0.996 | S. cerevisiae deletion strains, locus YNL298W, strain CLA4, active compounds read low 0.986 | S. cerevisiae deletion strains, locus YNL307C, strain MCK1, active compounds read low 0.981 | S. cerevisiae deletion strains, locus YNL322C, strain KRE1 (second series), active compounds read low 0.976 | S. cerevisiae deletion strains, locus YNR049C, strain mso1, active compounds read low 0.974 | S. cerevisiae deletion strains, locus YNR052C, strain pop2, active compounds read low 0.979 | S. cerevisiae deletion strains, locus YOL006C, strain TOP1, active compounds read low 1.04 | S. cerevisiae deletion strains, locus YOL012C, strain htz1 0.724 | S. cerevisiae deletion strains, locus YOL147C, strain pex11, active compounds read low 0.98 | S. cerevisiae deletion strains, locus YOR001W, strain rrp6, active compounds read low 0.993 | S. cerevisiae deletion strains, locus YOR061W, strain CKA2, active compounds read low 0.962 | S. cerevisiae deletion strains, locus YOR069W, strain VPS5, active compounds read low 0.999 | S. cerevisiae deletion strains, locus YOR070C, strain gyp1, active compounds read low 0.99 | S. cerevisiae deletion strains, locus YOR080W, strain dia2, active compounds read low 0.971 | S. cerevisiae deletion strains, locus YOR083W, strain WHI5, active compounds read low 1.02 | S. cerevisiae deletion strains, locus YOR106W, strain vam3, active compounds read low 0.985 | S. cerevisiae deletion strains, locus YOR136W, strain idh2, active compounds read low 0.973 | S. cerevisiae deletion strains, locus YOR144C, strain elg1, active compounds read low 0.976 | S. cerevisiae deletion strains, locus YOR184W, strain ser1, active compounds read low 0.973 | S. cerevisiae deletion strains, locus YOR231W, strain MKK1, active compounds read low 1.03 | S. cerevisiae deletion strains, locus YOR265W, strain rbl2, active compounds read low 0.968 | S. cerevisiae deletion strains, locus YOR270C, strain vph1, active compounds read low 0.987 | S. cerevisiae deletion strains, locus YOR290C, strain snf2, active compounds read low 0.951 | S. cerevisiae deletion strains, locus YOR316C, strain cot1, active compounds read low 0.976 | S. cerevisiae deletion strains, locus YPL051W, strain arl3, active compounds read low 1 | S. cerevisiae deletion strains, locus YPL078C, strain atp4, active compounds read low 0.999 | S. cerevisiae deletion strains, locus YPL106C, strain sse1, active compounds read low 0.927 | S. cerevisiae deletion strains, locus YPL240C, strain hsp82, active compounds read low 0.994 | S. cerevisiae deletion strains, locus YPL241C, strain CIN2, active compounds read low 0.994 | S. cerevisiae deletion strains, locus YPL256C, strain CLN2, active compounds read low 1.01 | S. cerevisiae deletion strains, locus YPR119W, strain clb2, active compounds read low 0.976 | S. cerevisiae deletion strains, locus YPR141C, strain kar3, active compounds read low 0.97 | S. cerevisiae deletion strains, locus YPR163C, strain tif3, active compounds read low 0.973 | S. cerevisiae deletion strains, locus YPR167C, strain met16, active compounds read low 0.973 | S. cerevisiae deletion strains, strain wtn01, active compounds read low 1.04 | S. cerevisiae strains, strain wild type, active compounds read low 1
